PDI turbidity: inhibitors of human protein disulfide isomerase. P07237. PDI insulin aggregation turbidity, A650, 90 min. inhibition, % at 10 µM. 0.052% of 350,000 active;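 active means mean inhibition across replicates of 30% or more, whatever share of single replicates reach that level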
ARNT-TACC3 inh: disrupts binding between human ARNT and TACC3. Q9Y6A5. AlphaScreen His-ARNT PAS-B/GST-TACC3 binding, luminescence; TACC3 fragment carries E629A point mutation. inhibition, % at 9.99 µM. 0.66% of 390,000 active. AID 623870;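 active means mean inhibition of replicates at least 50% and at least half of replicates each reaching 50%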;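 further: 0% = complete ARNT plus TACC3 wells and 100% = ARNT alone without TACC3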
CendR NRP1 mod: modulators of CendR peptide binding to human neuropilin-1 | O14786 | FAM-RPARPAR peptide binding to NRP-1, fluorescence polarization | inhibition, % at 25 µM | 0.85% of 360,000 active;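 active means inhibition or corrected inhibition above about 18%, plus a signal ratio from 0.5 to 1.5, limit read from the data, passing the limit was not always enough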
ALR inh: human ALR oxidase inhibition via reduced H2O2; P55789; purified ALR, DTT oxidation, H2O2 HRP-luminol luminescence; inhibition, % (concentration not given with the values); 3.8% of 290,000 active; AID 485317;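 active means mean replicate inhibition above about 79%, with every replicate also reaching it, limit read from the data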
ERp5 block: inhibitors of human ERp5; Q15084; ERp5 insulin aggregation, absorbance 650 nm, 90 min; inhibition, % at 9.99 µM; 0.05% of 350,000 active; AID 651711;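 active means mean replicate inhibition above about 25%, with every replicate also reaching it, limit read from the data, passing the limit was not always enough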
Target sequence (Q15084 whole entry, looked up): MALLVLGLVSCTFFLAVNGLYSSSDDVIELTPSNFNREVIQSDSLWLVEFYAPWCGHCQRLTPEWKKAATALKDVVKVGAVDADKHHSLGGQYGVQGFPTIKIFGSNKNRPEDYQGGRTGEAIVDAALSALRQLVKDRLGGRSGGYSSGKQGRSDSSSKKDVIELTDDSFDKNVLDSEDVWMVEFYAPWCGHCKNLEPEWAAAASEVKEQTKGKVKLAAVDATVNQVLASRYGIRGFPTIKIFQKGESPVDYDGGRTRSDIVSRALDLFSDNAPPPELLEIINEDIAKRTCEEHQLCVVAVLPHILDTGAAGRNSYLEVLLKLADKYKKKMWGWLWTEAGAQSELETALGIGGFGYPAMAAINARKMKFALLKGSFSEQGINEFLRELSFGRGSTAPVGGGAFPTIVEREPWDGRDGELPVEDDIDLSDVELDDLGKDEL
PglD inh: PglD (C. jejuni) enzyme inhibition | 0.098% of 360,000 active | inhibition, % at 12.5 µM | purified PglD enzyme, DTNB colorimetric CoA detection; in the data active means inhibition above about 16%, passing the limit was not always enough
Numbers without * were called inactive; ? = inconclusive; · = not tested or not shown. This is one part of a sample in which hits are shown more often than they occur.

SMILES	PDI turbidity	ARNT-TACC3 inh	CendR NRP1 mod	ALR inh	ERp5 block	PglD inh
Cc1cc(NC(=O)CCC(=O)N(c2cccc(F)c2)C(C(=O)NC2CCCC2)c2ccccc2)no1 (centres undefined)	3	-4	26*	·	-5	-1
CC(C)n1cnc2c(Nc3ccc(F)c(Cl)c3)nc(NCCO)nc21	-3	-6	-7	39	2	-6
CCN(CC)c1ccc(/C=C2\C(=N)N3N=C(CC(=O)N4CCOCC4)SC3=NC2=O)cc1	-6	4	136	98*	-7	-3
C/C=C/C(=O)Nc1nnc(-c2ccccc2C)s1	0	0	-2	98*	3	2
CCCNC(=O)Nc1ccc2c(c1)C(=O)N(C)C[C@@H](OC)[C@H](C)CN(C(=O)C1CCOCC1)[C@@H](C)CO2	·	-16	·	·	-2	10
Cc1cccc(C)c1NC(=O)CSc1nnc([C@H](C)NC(=O)OC(C)(C)C)o1	-1	26	-2	-1	·	-2
N#C[C@@H]1[C@@H](c2ccccc2-c2cccc(F)c2)[C@H](CO)N1C(=O)NC1CCCC1	·	·	·	·	-7	·
CCCc1cc(C(=O)Nc2sc(C)c(CC)c2C#N)no1	·	·	-6	·	11	-6
Nn1c(Nc2ccccc2)nc2sc3c(c2c1=O)CCCC3	6	-7	-12	81*	3	·
CCCCc1n[nH]c(=S)n1Cc1ccc(C)cc1	-5	·	27*	9	0	·
COC(=O)c1ccc2c(c1O)C(=O)c1ccccc1C2=O	4	4	-9	-115	·	0
N#Cc1c(N2CCCC2)nc(N)c2c(N)nc(N3CCCC3)cc12	?	-45	32*	-161	·	·
O=C(C[C@H]1C[C@@H]2c3cc(NC(=O)Nc4ccccc4F)ccc3O[C@@H]2[C@@H](CO)O1)NCc1ccc(Oc2ccccc2)cc1	·	-5	·	·	1	2
Cc1cc(=O)[nH]c(SCC(=O)Nc2nc3ccccc3s2)n1	-9	-21	-11	99*	3	·
Cc1[nH]c2ccccc2c1-c1csc(NC(=O)CN2CCOCC2)n1	2	-2	0	-6	2	-1
CN1C(=O)c2cc(NC(=O)c3ccc(F)c(F)c3)ccc2OC[C@H]2O[C@@H](CC(=O)N[C@@H]3CCN(Cc4ccccc4)C3)CC[C@H]21	·	-2	·	·	5	5
CN(C)N1C(=O)CC(NNC(=O)c2ccncc2)C1=O (centres undefined)	-5	-1	0	86*	·	·
COc1ccc(NC(=O)CN(C)C(=O)CSc2ccc(Br)cc2)cc1	-4	-5	-14	·	3	-2
CC(C)(C)NC(=O)NC(=O)CN1CCN(c2ccc(O)cc2)CC1	14	-1	8	94*	3	-2
CCC(=O)N1CC2(CCN(C(C)=O)CC2)c2c([nH]c3cc(OC)ccc23)[C@@H]1CO	·	·	·	·	-5	·
CCOc1ccc(C2C(C#N)=C(N)Oc3cc(O)ccc32)cc1OCC (centres undefined)	11	-8	-4	-3	-2	-9
Cc1ccc(NC2CCCN(C(=O)c3ccc(-n4ccnc4)cc3)C2)cc1C (centres undefined)	2	7	7	62	-11	-4
O=C(NCCO)C(=O)Nc1cc2c3c(c1)CC(=O)N3CCC2	13	6	3	·	1	1
O=C(c1ccccn1)N1CC[C@H]2[C@H](CO)Nc3ccc(Br)cc3[C@H]21	·	9	·	·	-1	-7
Oc1c(C=NCc2ccncc2)sc2ccccc12	·	·	·	83*	·	·
SMILES	PDI turbidity	ARNT-TACC3 inh	CendR NRP1 mod	ALR inh	ERp5 block	PglD inh
O=C(NNc1nc2ccccc2nc1C(F)(F)F)c1ccccc1	3	0	6	98*	·	-12
Cc1cnc(NC(=O)Cc2ccc(S(=O)(=O)N3CCOCC3)s2)s1	4	12	-79	92*	-9	·
COc1cccc(CNC(=O)C[C@@H]2CC[C@H]3[C@@H](COc4ccc(NC(C)=O)cc4C(=O)N3C)O2)c1	·	1	·	·	·	1
Cc1cc(OCC(=O)NCCN2CCOCC2)cc(C)c1Cl	14	17	-5	1	2	4
NC(=O)c1ccsc1NC(=O)c1nc(-c2ccccc2)n(-c2ccccc2)n1	-8	-3	-51	86*	·	1
C[C@H]1CN([C@@H](C)CO)C(=O)c2cc(C3=CCCC3)cnc2O[C@H]1CN(C)C(=O)C1CCC1	·	-8	·	·	-8	1
C[C@H]1CN([C@@H](C)CO)C(=O)c2cc(Br)cnc2O[C@H]1CN(C)C(=O)C1CCOCC1	·	-1	·	·	-5	0
C[C@H]1CCCCO[C@H](CN(C)S(=O)(=O)c2ccc(F)cc2)[C@@H](C)CN([C@@H](C)CO)C(=O)c2cc(NC(=O)Cc3ccccc3)ccc2O1	·	-1	·	·	·	-1
CN(C)CC(=O)Nc1ccc2c(c1)[C@@H]1C[C@@H](CC(=O)NCCc3ccccc3)O[C@@H](CO)[C@@H]1O2	·	2	·	·	0	-3
Cc1cccn2cc(-c3ccc(F)cc3)nc12	0	11	4	96*	·	-2
COc1ccc(CS(=O)(=O)/C(Cl)=C(/Cl)C(=O)Nc2ccc(OC)nc2)cc1	5	4	2	98*	·	7
COC(=O)NCC(c1ccco1)N1CCN(c2ccc(OC)cc2)CC1 (centres undefined)	-2	1	0	89*	-4	·
Cc1cc(Br)cc(C)c1NC(=S)NC(=O)CC(C)C	4	-7	7	90*	·	1
CCCN(Cc1ccc(N(CC)CC)cc1)CC1CC1	1	5	-4	98*	·	·
Cc1ccc(OCC(=O)N/N=C/c2cn(C)c3ccccc23)cc1	-3	-8	-17	-10	·	2
Cc1nc2ccc(S(=O)(=O)NC(C(=O)Nc3nccs3)C(C)C)cc2s1 (centres undefined)	-5	0	19	92*	-3	-7
COc1ccc(-c2nc3cnccn3c2Nc2ccc3c(c2)OCO3)cc1	·	10	-15	87*	-3	-2
COc1ccccc1NC(=O)NCCCN1CCN(c2cccc(Cl)c2)CC1	·	48*	4	5	-2	-1
Cc1ccc(-n2c(C)n[nH]c2=S)cc1	-1	-4	3	95*	·	13
CC(=O)Nc1ccc(C(=O)N2CCCCC2c2cc(C(=O)NC(C)C)no2)cc1 (centres undefined)	2	·	44*	·	-1	2
Cc1cccc(/C=N/n2c(-c3ccccc3)n[nH]c2=S)c1O	0	-4	9	91*	2	-4
c1ccc2c(c1)[nH]c1c(NCC3CCCO3)ncnc12 (centres undefined)	-13	-1	-1	82*	·	9
C[C@@H]1CN([C@@H](C)CO)C(=O)c2cc(NC(=O)Nc3cccc4ccccc34)ccc2O[C@H]1CN(C)Cc1ccncc1	·	2	·	·	3	-3
